This note sets out measurements from the supplement of paper PMC10498489.

In all, about 2,300 compounds went through this assay and about 330 (14%) showed activity.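 Rule for the calls: active = median modified Z-score above 1.96; inactive = 1.96 or below.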 A selection follows.

The assay concerns HepG2 Srxn1-GFP reporter cells (+30 nM CDDO-Me). The experiment in a line: Srxn1-GFP intensity median modified Z-score relative to plate median; higher = stronger NRF2 / oxidative stress reporter activation, active = hit call of the paper. To be noted: 10 µM; exposure time: 24h. The gist of the method:
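The per-plate modified Z-score of GFP intensity, taken as a median across replicates, is what each value represents. Three replicate plates of HepG2 Srxn1-GFP BAC reporter cells were exposed for 24 h to an NRF2 activator at 30 nM combined with compound at 10 μM (≤0.1% DMSO). Cytoplasmic GFP per cell was read from confocal images, excluding any with under 100 cells, and scaling used 1.4826 × median absolute deviation.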
Consider `CC1CN(c2c(F)c(N)c3c(=O)c(C(=O)O)cn(C4CC4)c3c2F)C[C@H](C)N1` (stereo partly specified) [euspeclibcmpd471], for which the “Srxn1-GFP intensity median modified Z-score” value was -0.142 (inactive). To `O=C(Oc1cc(O)cc2c1CC(OC(=O)c1cc(O)c(O)c(O)c1)C(c1cc(O)c(O)c(O)c1)O2)c1cc(O)c(O)c(O)c1` (stereo unspecified) [euspeclibcmpd1839] belongs -0.336 (inactive). The same measure for `COc1ccc([C@@H]2CC(=O)c3c(O)cc(O)cc3O2)cc1O` [euspeclibcmpd1483]: 0.0163 (inactive).

On to `Cc1ccc2c(Br)cc(Br)c(OC(=O)c3ccccc3)c2n1` [euspeclibcmpd2181], for which the “Srxn1-GFP intensity median modified Z-score” value was 2.44 (active). The same measure for `C[C@]12C=CC(=O)CC1=CCC1C2[C@@H](O)C[C@@]2(C)C1CC[C@]2(O)C(=O)COC(=O)CCC(=O)O` (stereo partly specified) [euspeclibcmpd794]: 0.608 (inactive). To `CC(C)(O)CC[C@@H](O)[C@](C)(O)[C@@H]1CC[C@@]2(O)C3=C(CC[C@]12C)[C@@]1(C)C[C@H](O)[C@H](O)CC1C(=O)C3` (stereo partly specified) [euspeclibcmpd1686] belongs 0.91 (inactive); to `CC(C)=CC1C(C(=O)O)C1(C)C` (stereo unspecified) [euspeclibcmpd2019], 0.889 (inactive); to `CC(=O)Nc1ccc(S(=O)(=O)N=c2o[nH]c(C)c2C)cc1` [euspeclibcmpd798], -0.176 (inactive). The same measure for `CCN(CC)Cc1ccc(N=c2cc[nH]c3cc(Cl)ccc23)cc1O` [euspeclibcmpd22]: 3.72 (active).

Turning to `CC(=O)O[C@H]1C[C@@H](OC(C)=O)C(C)(C)C2CC(=O)[C@]3(C)C(CC[C@@]4(C)[C@H](c5ccoc5)OC(=O)C5O[C@]543)[C@]21C` (stereo partly specified) [euspeclibcmpd1589], the “Srxn1-GFP intensity median modified Z-score” value is 0.448 (inactive). The same measure for `O=C(OOC(=O)c1ccccc1)c1ccccc1` [euspeclibcmpd511]: -0.314 (inactive). To `COc1cccc(OC)c1C(=O)NC1C(=O)N2C1SC(C)(C)C2C(=O)O` (stereo not drawn) [euspeclibcmpd2201] belongs 0.364 (inactive).

Consider `O=C(O)C1CSCN1` (stereo unspecified) [euspeclibcmpd1135], for which the “Srxn1-GFP intensity median modified Z-score” value is -0.116 (inactive). As to `CC1CC[C@@]2(OC1)O[C@H]1CC3C4CC[C@@H]5C[C@@H](O)CC[C@]5(C)C4CC[C@]3(C)[C@H]1[C@@H]2C` (stereo partly specified) [euspeclibcmpd2070], the “Srxn1-GFP intensity median modified Z-score” value was -0.402 (inactive). The same measure for `CCCCCC(CC(=O)O)C(=O)O` (stereo unspecified) [euspeclibcmpd1642]: -0.141 (inactive). In the case of `C[C@]12CCC3c4ccc(OS(=O)(=O)O)cc4CCC3C1CCC2=O` (stereo partly specified) [euspeclibcmpd707], the “Srxn1-GFP intensity median modified Z-score” value is -0.429 (inactive). To `N=C(N)SCCN` [euspeclibcmpd1761] belongs 3.8 (active); to `CCC(C)(C)c1ccc(CC(C)CN2C[C@@H](C)O[C@@H](C)C2)cc1` (stereo partly specified) [euspeclibcmpd489], 1.75 (inactive). As to `CC(C)C(N)C(=O)OCCOCn1cnc2c(=O)[nH]c(=N)[nH]c21` (stereo unspecified) [euspeclibcmpd757], the “Srxn1-GFP intensity median modified Z-score” value is 0.568 (inactive). To `O=C(O)/C=C/C=C/c1ccc2c(c1)OCO2` [euspeclibcmpd1736] belongs -0.462 (inactive); to `OC[C@H](O)C(O)[C@@H](O)CO` [euspeclibcmpd2128], -0.222 (inactive). The same measure for `C#C[C@]1(O)CCC2C3CCc4cc(OC5CCCC5)ccc4C3CC[C@@]21C` (stereo partly specified) [euspeclibcmpd466]: 0.485 (inactive); for `COC(=O)CC1C(C)(C)C(OC(C)=O)C2C(OC(C)=O)C34OC2(O)C1(C)C3CCC1(C)C4=CC(=O)OC1c1ccoc1` (stereo unspecified) [euspeclibcmpd1938]: -0.377 (inactive). The same measure for `C=C[C@H]1C[N@]2CC[C@H]1C[C@@H]2[C@@H](O)c1ccnc2ccc(OC)cc12` [euspeclibcmpd2428]: 1.98 (active); for `O=c1c(O)cc(C2Oc3cc(O)cc(O)c3C[C@H]2O)cc2c(C3Oc4cc(O)cc(O)c4C[C@@H]3O)cc(O)c(O)c12` (stereo partly specified) [euspeclibcmpd1420]: -0.548 (inactive); for `O=C(N/N=C/c1ccc([N+](=O)[O-])o1)c1ccc(O)cc1` [euspeclibcmpd1226]: 0.949 (inactive). In the case of `CC(=O)NC(CC(C)C)C(=O)O` (stereo unspecified) [euspeclibcmpd1070], the “Srxn1-GFP intensity median modified Z-score” value is -0.124 (inactive). To `CCN1CCN(C(=O)NC(C(=O)NC2C(=O)N3C(C(=O)O)=C(CSc4nnnn4C)CSC23)c2ccc(O)cc2)C(=O)C1=O` (stereo not drawn) [euspeclibcmpd431] belongs -0.443 (inactive); to `O=C1OCCc2oc(O)cc21` [euspeclibcmpd1348], 33 (active); to `[O-][n+]1cccc(CO)c1` [euspeclibcmpd1263], -0.263 (inactive). The same measure for `O=C(O)Cc1ccccc1Nc1c(Cl)cccc1Cl` [euspeclibcmpd2396]: 0.438 (inactive); for `CNC(C)[C@@H]1CC[C@@H](N)[C@@H](OC2[C@@H](N)C[C@@H](N)[C@H](OC3OC[C@](C)(O)[C@H](NC)[C@H]3O)[C@H]2O)O1` (stereo partly specified) [euspeclibcmpd820]: -0.00227 (inactive). For the compound `CC[C@H]1OC(=O)C(C)[C@@H](O[C@H]2C[C@@](C)(OC)[C@@H](O)[C@H](C)O2)[C@H](C)[C@@H](O[C@@H]2O[C@H](C)C[C@H](N(C)C)[C@H]2O)[C@](C)(OC)CC(C)C(=O)C(C)[C@@H](O)[C@]1(C)O` (stereo partly drawn) [euspeclibcmpd669], the “Srxn1-GFP intensity median modified Z-score” value was 1.56 (inactive). Take `CC(CCC(=O)O)C1CC[C@H]2C3[C@H](O)C[C@@H]4C[C@H](O)CCC4(C)[C@H]3C[C@H](O)C12C` (stereo partly specified) [euspeclibcmpd1325]: the “Srxn1-GFP intensity median modified Z-score” value was -0.323 (inactive). The same measure for `NC[C@H]1O[C@H](OC2[C@@H](N)C[C@@H](N)[C@H](O[C@H]3O[C@H](CO)[C@@H](O)[C@H](N)[C@H]3O)[C@H]2O)[C@H](O)[C@@H](O)[C@@H]1O` (stereo partly specified) [euspeclibcmpd168]: -0.199 (inactive); for `O=C(O)CCCCCCCCCCCCC1C=CCC1` (stereo unspecified) [euspeclibcmpd1516]: 10.6 (active); for `COc1cc(O)c2c(=O)cc(C)oc2c1CC=C(C)C` [euspeclibcmpd1598]: 2.54 (active).

As for `CCOC(=O)C(CCc1ccccc1)NC(C)C(=O)N1CCCC1C(=O)O` (stereo unspecified) [euspeclibcmpd421], the “Srxn1-GFP intensity median modified Z-score” value was 0.166 (inactive). The same measure for `CC(C)C(N)C(=O)OCC(CO)OCn1cnc2c(=O)[nH]c(=N)[nH]c21` (stereo not drawn) [euspeclibcmpd624]: -0.125 (inactive); for `CCCCOc1ccc(OCCCN2CCOCC2)cc1` [euspeclibcmpd396]: 2.42 (active); for `Oc1ccc(Cl)c2cccnc12` [euspeclibcmpd72]: -1.02 (inactive). The same measure for `CON=C(C(=O)NC1C(=O)N2C(C(=O)OCOC(=O)C(C)(C)C)=C(/C=C\c3scnc3C)CSC12)c1csc(=N)[nH]1` (stereo unspecified) [euspeclibcmpd753]: 0.022 (inactive). Turning to `c1ccc2c(Cc3c[nH]c4ccccc34)c[nH]c2c1` [euspeclibcmpd2024], the “Srxn1-GFP intensity median modified Z-score” value is 18.3 (active). The same measure for `Cc1ccc(N2CC(C(=O)NCCCn3ccnc3)CC2=O)c(F)c1` (stereo unspecified): 1.07 (inactive); for `Cc1cc2nc3c(=O)[nH]c(=O)nc-3n(C[C@@H](O)[C@@H](O)[C@@H](O)CO)c2cc1C` [euspeclibcmpd751]: -0.238 (inactive). The same measure for `CC(CN(C)C)CN1c2ccccc2CCc2ccccc21` (stereo not drawn) [euspeclibcmpd531]: 0.095 (inactive); for `CN1C/C(=C/c2cccs2)C(=O)/C(=C/c2cccs2)C1`: 1.25 (inactive).

With `O=C(O)C1CC([C@H]2CCCCN2)CN2CCCCC12` (stereo partly specified) [euspeclibcmpd1560], the “Srxn1-GFP intensity median modified Z-score” value was 0.315 (inactive). To `CN(CCOC(c1ccccc1)c1ccccc1)S(C)(=O)=O` belongs 1.57 (inactive). To `O=C(O)c1ccccc1Nc1cccc(C(F)(F)F)c1` [euspeclibcmpd370] belongs 2.94 (active).

Regarding `N[C@@H]1[C@@H](O)[C@H](O)[C@@H](CO)O[C@H]1O` [euspeclibcmpd140], the “Srxn1-GFP intensity median modified Z-score” value is 0.0216 (inactive). To `CC(C=CC1(O)C(C)=CC(=O)CC1(C)C)=CC(=O)O` (stereo unspecified) [euspeclibcmpd1542] belongs 0.012 (inactive); to `CC(C)(C)CC(C)(C)c1ccc(OCCOCC[N+](C)(C)Cc2ccccc2)cc1` [euspeclibcmpd33], 9.81 (active); to `CC(CCC(=O)O)[C@H]1CCC2C3CC[C@@H]4C[C@H](O)CC[C@]4(C)C3C[C@H](O)[C@@]21C` (stereo partly specified) [euspeclibcmpd2112], -0.195 (inactive).

As for `O=C(O)CCCCC(=O)O` [euspeclibcmpd2456], the “Srxn1-GFP intensity median modified Z-score” value was 0.307 (inactive). To `O=C(OCc1cc([N+](=O)[O-])cc2c1OCOC2)C12CC3CC(CC(Br)(C3)C1)C2` belongs 1.38 (inactive). The same measure for `N=c1c2c([nH]c3ccccc13)CCCC2` [euspeclibcmpd944]: -0.0541 (inactive); for `COc1[nH]c(=N)nc2c1ncn2C1OC(CO)C(O)C1O` (stereo unspecified) [euspeclibcmpd1835]: -0.349 (inactive); for `N=C(N)N=C(N)N1CCOCC1` [euspeclibcmpd1191]: -0.583 (inactive). For the compound `CC=C(C(=CC)c1ccc(O)cc1)c1ccc(O)cc1` [euspeclibcmpd91], the “Srxn1-GFP intensity median modified Z-score” value is 13.6 (active). The same measure for `COC(=O)C[C@H]1C(C)(C)C(=O)C2CC3=C4CC(=O)O[C@@H](c5ccoc5)[C@]4(C)CCC3[C@@]1(C)C2=O` (stereo partly drawn) [euspeclibcmpd2085]: -0.00623 (inactive); for `CNC[C@@H](O)c1ccc(O)c(O)c1` [euspeclibcmpd110]: -0.782 (inactive); for `CCN(CCO)CCCC(C)N=c1cc[nH]c2cc(Cl)ccc12` (stereo unspecified) [euspeclibcmpd728]: 0.226 (inactive). Consider `OC[C@H](O)[C@@H](O)CO` [euspeclibcmpd2221], for which the “Srxn1-GFP intensity median modified Z-score” value was -0.0632 (inactive).

Regarding `OC[C@@H](O)[C@H](O)[C@@H](O)[C@H](O)CO` [euspeclibcmpd2232], the “Srxn1-GFP intensity median modified Z-score” value is 0.317 (inactive).

Consider `CC=C(C1=CC(=O)C(OC)=CC1=O)c1ccc(O)cc1` [euspeclibcmpd1636], for which the “Srxn1-GFP intensity median modified Z-score” value is 0.385 (inactive). The same measure for `CCOc1ccc2[nH]c3cc(N)ccc3c(=N)c2c1` [euspeclibcmpd1203]: 63.5 (active); for `COc1ccc(C2COc3c(ccc(O)c3OC)C2)c(OC)c1O` (stereo unspecified) [euspeclibcmpd1831]: 1.65 (inactive).

As to `C[n+]1cc2c3c(ccc2c2ccc4cc5c(cc4c21)OCO5)OCO3` [euspeclibcmpd10], the “Srxn1-GFP intensity median modified Z-score” value is 0.32 (inactive). To `CC(=O)OCC(=O)[C@@]1(O)CCC2C3CC=C4CC(=O)C=C[C@]4(C)[C@@]3(Cl)[C@@H](Cl)C[C@@]21C` (stereo partly specified) [euspeclibcmpd1222] belongs -0.43 (inactive); to `O=C1C=Cc2c(c(O)c3ccccc3c2O)C1=O` [euspeclibcmpd1683], 0.752 (inactive).
